tim23-1 inh = inhibits growth of tim23-1 mutant yeast. inhibition, % at 20 µM. S. cerevisiae tim23-1 growth, BacTiter-Glo luminescence, 24 h. AID 463212. hit rate 1.3% among 330,000;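 active = growth inhibition of the mutant yeast at or above 50%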;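 also: temperature-sensitive mutant grown at 25 °C; plate controls were DMSO-treated mutant yeast for no effect and medium wells lacking yeast for full effect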
TIM10 inh = inhibits growth of TIM10 yeast strain. S. cerevisiae TIM10 strain growth, BacTiter-Glo luminescence, 24 h. inhibition, % at 10 µM. hit rate 1.4% among 330,000;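 active = inhibition of 40% or more at the single tested concentration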;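 also: wild-type TIM10 isogenic control strain grown at permissive 25 °C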
NLRP3 yeast inh = blocks the NALP3 inflammasome reconstituted in yeast. Yeast reconstituted NLRP3/ASC/caspase-1, beta-gal luminescence, 24 h. inhibition, % at 10 µM. hit rate 0.39% among 330,000;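 active = inhibition of 50% or more; inactive = inhibition below 50%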;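 also: plate controls were induced DMSO wells for no effect and uninduced yeast grown without galactose for full effect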
SKKanGAS inh = SKKanGAS growth inhibition; S. pyogenes SKKanGAS, kanamycin growth, BacTiter-Glo, 6 h; inhibition, % at 7.5 µM; hit rate 1.3% among 300,000; AID 1662;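 active = mean replicate score, as percent of positive control median, at least 50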;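 also: strain carries kanamycin resistance gene driven by streptokinase promoter and grows in 40 µg/ml kanamycin; loss of luminescence reflects streptokinase promoter inhibition or plain growth inhibition; 0% = median of DMSO wells and 100% = positive control at its reference dose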
NALP1 inh = inhibitors of NALP1 inflammasome in yeast; inhibition, % at 10 µM; hit rate 0.61% among 280,000; S. cerevisiae NALP1/ASC/caspase-1 growth, X-gal OD620, 72 h; in the data active = inhibition mostly above about 24%, no sharp cut-off; inactive = mostly below about 32%
tim10-1 inh = tim10-1 yeast growth inhibition; S. cerevisiae tim10-1 ts strain growth, BacTiter-Glo, 24 h; inhibition, % at 20 µM; hit rate 2.2% among 330,000;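 active = inhibition of at least 40%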;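 also: mutant grown at 25 °C; 0% = DMSO wells with yeast and 100% = wells holding no yeast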
NALP3 yeast conf = confirmation of NALP3 inhibitors in yeast | shares compounds with NLRP3 yeast inh | hit rate 81% among 1,300 | yeast expressing human NALP3, luminescence | AID 435006 | inhibition, % at 10 µM; in the data active = inhibition above about 48%
Casp1 ASC ctr = caspase-1-ASC yeast counter-screen hit | shares compounds with NLRP3 yeast inh | yeast expressing Caspase-1-ASC, luminescence counter screen | inhibition, % at 10 µM | hit rate 66% among 1,000 | AID 488784
NALP3 yeast rt = confirmation retest of NALP3 inhibitors in yeast | AID 488794 | hit rate 53% among 1,000 | inhibition, % at 10 µM | yeast expressing human NALP3, luminescence read-out | shares compounds with NLRP3 yeast inh
Numbers without * were called inactive; / = no result given. Compounds with a hit are over-represented: about 4.9% of the library has one in this group of screens. Rule as the data show it, unless noted: active = inhibition above about 50%; inactive = the rest.

SMILES | tim23-1 inh | TIM10 inh | NLRP3 yeast inh | SKKanGAS inh | NALP1 inh | tim10-1 inh | NALP3 yeast conf | Casp1 ASC ctr | NALP3 yeast rt
Cc1ccc(/C=C(\C#N)c2nc3ccccc3[nH]2)s1 | 5 | 22 | 51* | 2 | -17 | -43 | 63* | 45 | 47
CCOc1cc(C2Nc3ccccc3C(=O)N2c2ccccc2)c(Br)cc1OCC(=O)O (stereo unspecified) | -2 | -1 | -100 | 2 | -15 | 6 | -31 | / | /
COc1ccc(CNC(=O)C2COc3ccccc3O2)c(OC)c1 (stereo unspecified) | 18 | 13 | 53* | -4 | -13 | 11 | 65* | 46 | 39
Cc1nn(-c2ccccc2)cc1C(=S)Nc1ccccc1 | 38 | 17 | 52* | -3 | 32 | 31 | 63* | 57* | 58*
O=C1C=C(O)c2cccc(O)c2C1=O | 4 | 6 | 10 | / | 3 | 15 | / | / | /
COc1cccc(Nc2nc(-c3cccc(N4C(=O)c5ccccc5C4=O)c3)cs2)c1 | 15 | 21 | 13 | 13 | 11 | 22 | / | / | /
Cc1ccc(NC(=O)Cc2ccsc2)cc1Cl | 15 | -4 | 54* | 2 | -56 | 0 | 68* | 43 | 38
COc1cc(CC(=O)Nc2nc(-c3ccccc3)c(C(C)=O)s2)cc(OC)c1OC | 7 | 17 | 21 | 1 | -28 | 2 | / | / | /
O=C(Nc1ccc([N+](=O)[O-])cc1)Nc1ccc(Cl)cc1F | -19 | 4 | 76* | 58* | 24 | 25 | 49* | 27 | 20
COc1ccc2cc1Oc1ccc(cc1)C[C@H]1c3c(cc(OC)c4c3Oc3c(ccc5c3[C@H](C2)N(C)CC5)O4)CCN1C | -43 | -13 | 69* | / | / | -37 | 53* | 57* | 69*
O=C(Nc1cccc(S(=O)(=O)N2CCOCC2)c1)c1ccc2ccccc2n1 | 46 | 22 | -104 | -2 | / | 27 | -2 | / | /
CCc1ccc(OCCCCCn2ccnc2)cc1 | -33 | -11 | 25 | 1 | 9 | -48 | / | / | /
CCOc1nc(S(=O)(=O)c2ccc(C)cc2)c(Cl)s1 | 9 | 20 | -107 | 10 | -19 | 19 | -12 | / | /
C(=C\c1ccccc1)/CSc1nnc(-c2cccnc2)o1 | 26 | -4 | 52* | -7 | 9 | 21 | 45 | 47 | 37
NCCOc1ccccc1-c1ccccc1 | -8 | 0 | 54* | 3 | 4 | -6 | 66* | 56* | 50*
COc1cccc(C(=O)Nc2nc3ccccc3s2)c1 | 36 | 22 | 23 | -4 | 18 | 10 | / | / | /
CCOC(=O)Nc1ccc2c(c1)N(C(=O)CCN(CC)CC)c1ccccc1S2=O (stereo unspecified) | 18 | -2 | 7 | 0 | 20 | 30 | / | / | /
COc1ccccc1NC(=O)COc1cccnc1[N+](=O)[O-] | 5 | 9 | 51* | / | / | 14 | 67* | 75* | 62*
CC(=O)OCC(=O)[C@H]1CC[C@H]2[C@@H]3CC=C4C[C@@H](O)CC[C@]4(C)[C@H]3CC[C@]12C | 26 | 14 | 65* | -2 | 51 | 8 | 77* | 56* | 48
COc1ccccc1C(=O)c1cc2ccc(O)cc2oc1=O | 5 | 6 | 8 | 2 | 4 | -7 | / | / | /
COC(=O)Cn1nc(-c2ccccc2)c2ccccc21 | 24 | 24 | 97* | 18 | 103* | 26 | 99* | 99* | 98*
COc1ccccc1NS(=O)(=O)c1ccc(NC(=O)c2[nH]nc(OC)c2[N+](=O)[O-])cc1 | 9 | 12 | -7 | / | 0 | -27 | / | / | /
N#Cc1ccccc1S(=O)(=O)N1CCN(C(=O)Cc2coc3cc(O)ccc23)CC1 | 4 | 8 | 12 | / | / | 7 | / | / | /
Cc1ccc(-c2cc(N)nc(-c3ccccc3)c2)cc1 | -2 | -13 | 23 | 0 | 18 | -26 | / | / | /
CCOC(=O)Cc1csc(NC(=O)c2ccc(Br)s2)n1 | 28 | 6 | 67* | -1 | 39* | -27 | 76* | / | /
SMILES | tim23-1 inh | TIM10 inh | NLRP3 yeast inh | SKKanGAS inh | NALP1 inh | tim10-1 inh | NALP3 yeast conf | Casp1 ASC ctr | NALP3 yeast rt
COc1ccc(S(=O)(=O)Nc2ccc(S(=O)(=O)Nc3nccs3)cc2)cc1 | 12 | -21 | 21 | -11 | -1 | -1 | / | / | /
COc1ccccc1-c1noc2ncnc(Nc3cccc(C)c3)c12 | -1 | -10 | 64* | 5 | 14 | 12 | 71* | 60* | 40
Cc1ccc(-n2c(SCC(=O)c3c(N)n(C4CC4)c(=O)[nH]c3=O)nnc2N2CCOCC2)cc1 | 3 | 2 | 13 | / | / | 7 | / | / | /
COc1ccc(CCn2c(C3CCCCC3)nc3c(c(=O)c4ccccc4n3C)c2=O)cc1OC | 25 | 16 | 64* | 16 | -4 | -30 | 84* | 44 | 50
COc1cc(OC)cc(-c2c(-c3ccc(F)cc3)c3cc(-c4ccc(SC)cc4)ccc3n2C)c1 | -4 | -6 | 9 | / | / | -3 | / | / | /
CCCCCC(=O)N1CCN(CCN=CC2=C(O)CC(c3cccs3)CC2=O)CC1 (stereo unspecified) | 8 | 16 | 51* | 2 | -6 | 12 | 65* | 55* | 44
CNC(=O)c1c(NC(=O)c2ccc(N3C(=O)CCC3=O)cc2)sc2c1CCCC2 | 16 | 7 | 3 | 7 | -4 | 13 | / | / | /
CCN(C(=O)Cn1cnc2ccccc2c1=O)C1CCS(=O)(=O)C1 (stereo unspecified) | 8 | -5 | 7 | -9 | / | -3 | / | / | /
C=C(Cl)COc1ccc2c(CC)cc(=O)oc2c1 | 21 | -19 | 51* | / | 2 | 14 | 44 | 64* | 56*
COC(=O)C12CCC3(SCCS3)C(C(=O)OC)(CCC13SCCS3)C2 | 35 | 22 | 58* | -9 | 31 | 24 | 22 | / | /
CC(C)(C)NC(=O)CC1C(=O)NCCN1Cc1c(F)cccc1Cl (stereo unspecified) | 6 | -6 | 18 | -10 | -15 | 10 | / | / | /
CCCCc1c(C)c(C#N)c2[nH]c3ccccc3n2c1=O | 15 | 10 | 58* | 9 | 9 | 19 | 78* | -1 | 20
CN1CCN(c2ccc(NC(=O)c3cccc(OCc4ccccc4)c3)cc2)CC1 | -81 | -22 | 50* | -3 | 31* | -20 | 55* | 39 | 37
CCC(CC)C(=O)Nc1ccc(Sc2ccc([N+](=O)[O-])cc2)cc1 | 22 | 23 | -5 | 11 | -9 | 25 | / | / | /
COc1cc(C)c(S(=O)(=O)N2CCCC2)cc1C | 19 | -10 | 77* | -2 | 24 | 3 | 83* | 87* | 65*
c1ccc(Sc2cccc3ccccc23)c(CNC2=NCCN2)c1 | 13 | 10 | 74* | 4 | 78* | -34 | 63* | 49 | 70*
Cc1ccc(NC(=O)/C(C#N)=N/Nc2ccc(C(=O)O)cc2)c(C)c1 | 17 | 12 | 19 | -2 | / | -4 | / | / | /
O=S(=O)(Nc1cccc2ccccc12)c1cccs1 | 24 | 23 | -17 | -5 | -3 | 29 | / | / | /
COC(=O)c1cn(-c2ccccc2)nc1-c1ccccc1 | 21 | 11 | 30 | -5 | 0 | 11 | / | / | /
